“And” between values parts separate entries of the source, which are not always exact repeats. Equal values may be shown once. The source made the active and inactive calls.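 The calls were made as follows, unless noted: active = normalized viability below 100% at a tested concentration; inactive = the rest.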
Experiments:
[1] = viability loss with induced miR-34 in A549 – imaging, A549 dox-inducible miR-34, nuclei and caspase counts, primary screen (AID 1347080;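 active = compounds whose cell count with miR-34 switched on is under 0.7 times the count with it off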); conditions: A549 miR-34 inducible, Hoechst nuclei count, 48 h
[2] = MELAS cybrid and Rieske KO viability enhancers – cell-based, MELAS cybrids, Rieske KO mouse fibroblasts, CellTiter-Glo, primary screen (AID 1508586;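 active = mean z-score across replicates of 1.96 or higher in either the MELAS or the Rieske mutant cell line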;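 also: z relative to plate mean and SD of compound and empty wells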); conditions: low glucose
[3] = drug combination growth inhibition, ovarian cancer – cell-based, oncology-focused library, rucaparib conditional, profiling panel (AID 1508598); conditions: patient-derived ovarian cancer cells, CellTiter-Glo viability, 144 h, stronger effect = lower value
[4] = growth inhibition, single agent or in combination, cell-based, chromothripsis tumors, cisplatin or BGB combos (AID 1671449; in the data active = inhibition above about 80%;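 also: cells exposed for 96 hours; 0% = vehicle DMSO and 100% = killing by high DMSO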); conditions: LFS_MB_P medulloblastoma cells
[5] = growth inhibition, single agent and combos, cell-based, chromothripsis tumors, cisplatin or BGB combos (AID 1671450; in the data active = inhibition above about 80%;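 also: cells exposed to compound for four days; 0% = vehicle DMSO and 100% = cell killing by high DMSO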); conditions: HDN33 neuroblastoma cells, stronger effect = higher value
[6] = growth inhibition, single agents and combos, ICB984, cell-based, cisplatin or BGB combos, synergistic combos for chromothripsis tumors (AID 1671451; call rule not given here;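 also: cells exposed for 96 hours before readout; 0% = vehicle DMSO and 100% = killing by high DMSO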); conditions: ICB984 medulloblastoma cells, drug combinations, stronger effect = higher value
[7] = growth inhibition, single agents and combos, LFS_MB_1R, cell-based, cisplatin or BGB combos, synergistic combos for chromothripsis tumors (AID 1671452; in the data active = inhibition above about 80%;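 also: cells exposed for 96 hours before readout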); conditions: LFS_MB_1R medulloblastoma cells, stronger effect = higher value
[8] = growth inhibition, single agents and combos, HTB85, cell-based, BGB or cisplatin IC20 combos, synergistic combos for chromothripsis tumors (AID 1671453; in the data active = inhibition above about 80%;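 also: cells exposed for 96 hours before readout; 0% = vehicle DMSO and 100% = high DMSO killing control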); conditions: HTB85 osteosarcoma cells, drug combinations, stronger effect = higher value
[9] = growth inhibition, single agents and combos, CRL2098, cell-based, BGB or cisplatin IC20 combos, synergistic combos for chromothripsis tumors (AID 1671454; in the data active = inhibition above about 80%;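 also: cells exposed for 96 h before readout; 0% = vehicle DMSO and 100% = killing by high DMSO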); conditions: CRL2098 osteosarcoma cells, drug combinations, stronger effect = higher value
[10] = growth inhibition, single agents and combos, HD-MB03, cell-based, BGB or cisplatin IC20 combos, synergistic combos for chromothripsis tumors (AID 1671455; in the data active = inhibition above about 83%;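 also: 0% = vehicle DMSO and 100% = high DMSO as cytotoxic control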); conditions: HD-MB03 medulloblastoma cells, stronger effect = higher value
[11] = growth inhibition, single agents and combos, UWB1.289, cell-based, BGB or cisplatin combos, synergistic combos for chromothripsis tumors (AID 1671456; in the data active = inhibition above about 80%;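 also: cells exposed to compound for four days; 0% = vehicle DMSO and 100% = killing by high DMSO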); conditions: UWB1.289 ovarian carcinoma cells, stronger effect = higher value
[12] = growth inhibition, single agents and combos, LFS_MB_2R, cell-based, cisplatin combos, synergistic combos for chromothripsis tumors (AID 1671457; in the data active = inhibition above about 80%;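 also: cells exposed to compound for four days before readout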); conditions: LFS_MB_2R medulloblastoma cells, stronger effect = higher value
[13] = growth inhibition, MDA-MB-436, cell-based, BGB or cisplatin combos, synergistic combos for chromothripsis tumors (AID 1671458; call rule not given here;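 also: cells exposed for 96 hours; 0% = vehicle DMSO and 100% = killing by high DMSO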); conditions: MDA-MB-436 breast carcinoma growth inhibition, drug combinations, stronger effect = higher value
[14] = UWB1.289_BRCA1 ovarian cancer growth, cell-based, BGB or cisplatin combinations (AID 1671459; in the data active = inhibition above about 80%); conditions: UWB1.289 BRCA1 ovarian carcinoma, drug combinations, stronger effect = higher value
[15] = drug combination toxicity in non-malignant astrocytes – cell-based, BGB or cisplatin IC20 combos, cytotoxicity control for chromothriptic childhood tumor combination screen (AID 1671460; in the data active = inhibition above about 80%;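 also: cells exposed to compounds for 96 hours before viability readout; 0% = vehicle and 100% = killing control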); conditions: Human astrocytes, viability inhibition, drug combinations, at 0.5 µM, stronger effect = higher value
[16] = BT084 cell growth, single and combined drugs, ICGC_MB145, cisplatin and BGB IC40 combos (AID 1671461; in the data active = inhibition above about 80%;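 also: cells exposed to drugs for 96 hours; 0% = vehicle DMSO and 100% = high DMSO full killing control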); conditions: BT084 medulloblastoma cells, drug combinations, stronger effect = higher value
[17] = RCMB18 cell growth, single agent and combined, cisplatin and BGB IC40 combos (AID 1671462; in the data active = inhibition above about 80%;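 also: cells exposed to compound for four days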); conditions: RCMB18 medulloblastoma cells, stronger effect = higher value
[18] = CRL1545 cell growth, single agent and combined, cisplatin and BGB IC20 combos (AID 1671464; in the data active = inhibition above about 80%;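 also: cells exposed to compound for 96 hours before readout; 0% = vehicle DMSO and 100% = high DMSO killing control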); conditions: CRL1545 osteosarcoma cells, stronger effect = higher value
[19] = measured here: combination with BGB IC40, at 0.05 µM
[20] = measured here: with BGB IC20 combination, at 0.5 µM
[21] = measured here: with cisplatin IC20 combination, at 0.5 µM
[22] = measured here: combination with cisplatin, at 0.5 µM
[23] = measured here: combination with cisplatin, at 5 µM

CCOC(=O)NCCCC(=O)NCCc1ccccc1
fold change ([1]; stronger effect = lower value, cell number ratio, induced over uninduced): 0.978 (inactive)
fold change ([1]; measured here: relative caspase fold change +Dox/-Dox): 0.408
cell count ([1]; measured here: total cells with miR-34 induction, stronger effect = lower value): 8950
cell count ([1]; measured here: total cells without miR-34 induction): 9150
z-score ([2]; MELAS cybrid survival, CellTiter-Glo 48 h, stronger effect = higher value): -0.307 (inactive)
z-score ([2]; Rieske KO mouse fibroblast survival, CellTiter-Glo 72 h): 0.919
viability ([3]; at 0.000305 µM, OCI-C5x cells, with rucaparib 10 µM, 100% = cells with rucaparib alone): 123% (inactive)
viability ([3]; at 0.000305 µM, OCI-C5x cells, without rucaparib): 98.5% (active)
viability ([3]; at 0.000305 µM, OCI-P5x cells, with rucaparib 20 µM, 100% = cells with rucaparib alone): 93.8% (active)
viability ([3]; at 0.000305 µM, OCI-P5x cells, without rucaparib): 94.2% (active)
viability ([3]; at 0.00122 µM, OCI-C5x cells, with rucaparib 10 µM, 100% = cells with rucaparib alone): 108% (inactive)
viability ([3]; at 0.00122 µM, OCI-C5x cells, without rucaparib): 102% (inactive)
viability ([3]; at 0.00122 µM, OCI-P5x cells, with rucaparib 20 µM, 100% = cells with rucaparib alone): 95.3% (active)
viability ([3]; at 0.00122 µM, OCI-P5x cells, without rucaparib): 93.4% (active)
viability ([3]; at 0.00488 µM, OCI-C5x cells, with rucaparib 10 µM, 100% = cells with rucaparib alone): 111% (inactive)
viability ([3]; at 0.00488 µM, OCI-C5x cells, without rucaparib): 110% (inactive)
viability ([3]; at 0.00488 µM, OCI-P5x cells, with rucaparib 20 µM, 100% = cells with rucaparib alone): 92.7% (active)
viability ([3]; at 0.00488 µM, OCI-P5x cells, without rucaparib): 96.6% (active)
viability ([3]; at 0.0195 µM, OCI-C5x cells, with rucaparib 10 µM, 100% = cells with rucaparib alone): 116% (inactive)
viability ([3]; at 0.0195 µM, OCI-C5x cells, without rucaparib): 115% (inactive)
viability ([3]; at 0.0195 µM, OCI-P5x cells, with rucaparib 20 µM, 100% = cells with rucaparib alone): 93.3% (active)
viability ([3]; at 0.0195 µM, OCI-P5x cells, without rucaparib): 94.2% (active)
viability ([3]; at 0.0781 µM, OCI-C5x cells, with rucaparib 10 µM, 100% = cells with rucaparib alone): 110% (inactive)
viability ([3]; at 0.0781 µM, OCI-C5x cells, without rucaparib): 108% (inactive)
viability ([3]; at 0.0781 µM, OCI-P5x cells, with rucaparib 20 µM, 100% = cells with rucaparib alone): 94.7% (active)
viability ([3]; at 0.0781 µM, OCI-P5x cells, without rucaparib): 99.6% (active)
viability ([3]; at 0.313 µM, OCI-C5x cells, with rucaparib 10 µM, 100% = cells with rucaparib alone): 117% (inactive)
viability ([3]; at 0.313 µM, OCI-C5x cells, without rucaparib): 106% (inactive)
viability ([3]; at 0.313 µM, OCI-P5x cells, with rucaparib 20 µM, 100% = cells with rucaparib alone): 88.9% (active)
viability ([3]; at 0.313 µM, OCI-P5x cells, without rucaparib): 104% (inactive)
viability ([3]; at 1.25 µM, OCI-C5x cells, with rucaparib 10 µM, 100% = cells with rucaparib alone): 118% (inactive)
viability ([3]; at 1.25 µM, OCI-C5x cells, without rucaparib): 111% (inactive)
viability ([3]; at 1.25 µM, OCI-P5x cells, with rucaparib 20 µM, 100% = cells with rucaparib alone): 89.5% (active)
viability ([3]; at 1.25 µM, OCI-P5x cells, without rucaparib): 99.1% (active)
viability ([3]; at 5 µM, OCI-C5x cells, with rucaparib 10 µM, 100% = cells with rucaparib alone): 116% (inactive)
viability ([3]; at 5 µM, OCI-C5x cells, without rucaparib): 109% (inactive)
viability ([3]; at 5 µM, OCI-P5x cells, with rucaparib 20 µM, 100% = cells with rucaparib alone): 83.3% (active)
viability ([3]; at 5 µM, OCI-P5x cells, without rucaparib): 89.3% (active)
inhibition ([4]; at 0.5 µM, stronger effect = higher value): -22.5% (inactive) and -16.6% (inactive)
inhibition ([4]; measured here: combination with BGB IC20, at 0.005 µM): -34.5% and -4.15%
inhibition ([4]; measured here: combination with BGB IC40, at 0.005 µM): 74.6% and -15.4%
inhibition [4, 19]: -17.3% and -8.02%
inhibition ([4]; measured here: combination with cisplatin, at 0.5 µM, stronger effect = higher value): -12.8% and -32.3%
inhibition ([4]; measured here: combination with cisplatin, at 5 µM, stronger effect = higher value): -34.9% and -31.3%
inhibition ([5]; BGB combo, at 5 µM): -65.3% and -26.9%
inhibition ([5]; at 0.5 µM): -38.5% (inactive) and -17.7% (inactive)
inhibition ([5]; cisplatin combo, at 5 µM): -63.5% and -31.2%
inhibition [5, 20]: -39.2% and -23.4%
inhibition [5, 21]: -28% and -17.7%
inhibition ([5]; single agent, at 5 µM): -54.8% and -22.1%
inhibition ([6]; BGB IC20 combo, at 0.005 µM): -37.9% and -8.12%
inhibition ([6]; BGB IC40 combo, at 0.005 µM): -29.1% and -31.3%
inhibition ([6]; BGB IC40 combo, at 0.05 µM): -30% and -50.9%
inhibition ([6]; at 0.5 µM): -27.9% (inactive) and -27.3% (inactive)
inhibition ([6]; cisplatin combo, at 0.05 µM): -36.7% and -56.9%
inhibition ([6]; cisplatin combo, at 0.5 µM): -28.4% and -31.6%
inhibition ([6]; cisplatin combo, at 5 µM): -21.8% and -22.7%
inhibition ([6]; measured here: 5 uM single agent, at 5 µM): -34% and -5.68%
inhibition ([7]; at 0.5 µM): -35.7% (inactive) and -30.1% (inactive)
inhibition [7, 19]: -32.7% and -26.4%
inhibition [7, 22]: -69.3% and -37.1%
inhibition [7, 23]: -41.3% and -32.8%
inhibition ([8]; at 0.5 µM): -20.7% (inactive) and -9.16% (inactive)
inhibition ([8]; measured here: with BGB IC20, at 0.5 µM): -7.26% and 6.66%
inhibition ([8]; measured here: with BGB IC20, at 5 µM): -10.7% and -19.1%
inhibition ([8]; measured here: with cisplatin IC20, at 0.5 µM): -27.1% and -24.2%
inhibition ([8]; measured here: with cisplatin IC20, at 5 µM): 18% and -25.8%
inhibition ([8]; single agent, at 5 µM): -17.5% and -2.77%
inhibition ([9]; at 0.5 µM): -89.4% (inactive) and -48.9% (inactive)
inhibition ([9]; measured here: combination with BGB at IC20, at 0.5 µM): -73.5% and 13.5%
inhibition ([9]; measured here: combination with cisplatin at IC20, at 0.5 µM): -117% and -69.6%
inhibition ([10]; at 0.5 µM): -22.5% (inactive) and -0.04% (inactive)
inhibition ([10]; measured here: combo with BGB at IC20, at 0.5 µM): -19.9% and -14.2%
inhibition ([10]; measured here: combo with cisplatin at IC20, at 0.5 µM): -31.5% and 17.9%
inhibition ([11]; at 0.5 µM): -19.7% (inactive) and -14.9% (inactive)
inhibition ([11]; measured here: inhibition with BGB combination, at 0.05 µM): -30.7% and -21.8%
inhibition ([11]; measured here: inhibition with cisplatin combination, at 0.05 µM): -28.1% and -20.9%
inhibition ([12]; at 0.5 µM): -12.3% (inactive) and -24.7% (inactive)
inhibition [12, 22]: -9.92% and -32%
inhibition [12, 23]: -15.4% and -22.8%
inhibition ([13]; at 0.5 µM): -30.7% (inactive) and -10.1% (inactive)
inhibition ([13]; measured here: BGB combination, at 0.5 µM): -24.7% and -2.6%
inhibition ([13]; measured here: BGB combination, at 5 µM): -6.13% and -14.1%
inhibition ([13]; measured here: cisplatin combination, at 0.5 µM): -47% and -19.2%
inhibition ([13]; measured here: cisplatin combination, at 5 µM): -39.2% and -16.3%
inhibition ([14]; BGB combination, concentration series, at 5 µM): -32.5% and 1.48%
inhibition ([14]; at 0.5 µM): -24.6% (inactive) and -10.6% (inactive)
inhibition ([14]; cisplatin combination, concentration series, at 5 µM): -5.77% and 15.9%
inhibition [15]: 6.08% (inactive) and 5.44% (inactive)
inhibition ([15]; measured here: combo with BGB IC20): 1.7% and -5.49%
inhibition ([15]; measured here: combo with cisplatin IC20): 7.7% and 23%
inhibition ([16]; at 0.5 µM): -9.48% (inactive) and -15.9% (inactive)
inhibition ([16]; cisplatin combination, at 0.5 µM): -0.569% and -16.9%
inhibition ([16]; cisplatin combination, at 5 µM): -138% and -1.29%
inhibition ([16]; measured here: BGB IC40 combination 0.05 uM, at 0.05 µM): -26.7% and -17.1%
inhibition ([16]; single agent, at 5 µM): -8.38% and 9.97%
inhibition ([17]; at 0.5 µM): -8.55% (inactive) and -27.8% (inactive)
inhibition ([17]; cisplatin combo, at 5 µM): 7.25% and -23.2%
inhibition ([17]; measured here: BGB IC40 combination, at 0.05 µM): -14% and -29.5%
inhibition [17, 22]: 4.17% and -12.7%
inhibition ([17]; single agent, at 5 µM): -2.65% and -61.4%
inhibition ([18]; at 0.5 µM): -24.2% (inactive) and -17.6% (inactive)
inhibition [18, 20]: -40% and -29.3%
inhibition [18, 21]: -18.2% and -11.8%
inhibition ([18]; single agent, at 0.05 µM): -24.2% and 17.5%
inhibition ([18]; single agent, at 5 µM): 9.21% and -20.7%
